Among all 120,000 compounds or so, about 55 (0.05%) were called active. No stated cut-off is given here; in the data, active means inhibition above about 25% (passing the limit was not always enough); inactive means the rest. Many of the other results were omitted from the sample, so actives are more common in it than they were.
tested on: replicative DNA helicase (DnaC/DnaB), Staphylococcus aureus; test: inhibitors of S. aureus replicative helicase, primary screen, biochemical, fluorescence unwinding readout (AID 485395);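 further: 0% = mean of negative control wells and 100% = mean of positive control wells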; details: purified S. aureus helicase, fluorescence unwinding assay; active compounds read high; concentration not given here

Row | SMILES | inhibition
1 | O=C(NCC1CCCO1)c1ccc2c(=O)n3c(nc2c1)CCCCC3 (stereo not drawn) | 2% (inactive)
2 | COc1ccc(/C=C2\Oc3ccccc3N(CC(=O)N3CCOCC3)C2=O)cc1 | 5% (inactive)
3 | Cc1nc(Nc2nc3ccccc3o2)ncc1C(=O)Nc1ccccc1 | 24% (inactive)
4 | NNC(=O)CCCc1nc2ccccc2s1 | 4% (inactive)
5 | CCSc1nnc(SCC(=O)c2ccc(OC)cc2OC)s1 | -4% (inactive)
6 | CN1C2=C(C(=O)CCC2)C(c2ccc(O)c(Cl)c2)C2=C1CCCC2=O | 10% (inactive)
7 | CCOC(=O)COc1ccc2cc(-c3nc4ccccc4s3)c(=O)oc2c1 | -176% (inactive)
8 | COc1ccccc1/C=C1\SC(=O)N(c2ccccc2)C1=O | -8% (inactive)
9 | OCc1nc2ccccc2n1CC1CC1(Cl)Cl (stereo not drawn) | -17% (inactive)
10 | CCCN(CC1CC1)C(=O)CSc1nc(N)cc(N)n1 | 27% (inactive)
11 | CC1CC(C)CN(C(=O)c2ccc3c(c2)N(C)C(=O)/C(=C/c2cccc(Cl)c2)S3)C1 (stereo not drawn) | -10% (inactive)
12 | COC(CNC(=O)c1c[nH]c2ccc(S(=O)(=O)N(C)c3ccc(C(C)C)cc3)cc2c1=O)OC | -3% (inactive)
13 | O=C(OC1CSC1)c1cccs1 | -1% (inactive)
14 | CCc1ccccc1NC(=O)Cn1ncc2c(=O)oc3ccccc3c21 | 4% (inactive)
15 | Cc1nn(Cc2ccc(Cl)cc2)c(C)c1NC(=O)COCc1cc(-c2cccs2)on1 | -15% (inactive)
16 | CC1(C)CC(=NNC(N)=S)CC(C)(C)N1 | 0% (inactive)
17 | COc1ccccc1N=Cc1c(O)n(-c2ccccc2OC)c(=O)[nH]c1=O | 8% (inactive)
18 | CC(C)CCNS(=O)(=O)c1ccc2[nH]c3c(c2c1)CCCC3 | -2% (inactive)
19 | CCOC(=O)c1sc2nc(CN3CCCCC3)nc(NC3CC3)c2c1C | 16% (inactive)
20 | CCOC(=O)Cc1sc(NC(C)=O)nc1-c1ccccc1 | -9% (inactive)
21 | COc1nc(-c2ccccc2)ccc1-c1noc(C(C)C)n1 | 2% (inactive)
22 | Nc1cc(N)cc(C(F)(F)C(F)(F)C(F)(F)F)c1 | 23% (inactive)
23 | Cc1occc1-c1nnc(SCc2ccc(C(C)(C)C)cc2)n1N | -3% (inactive)
24 | COc1cc(OC)c(OC)cc1CN1CCN(c2ccccc2F)CC1 | 10% (inactive)
25 | Cc1cc(C)c2nc3nc(C)cc(C)c3c(N)c2c1 | 77% (active)

Row | SMILES | inhibition
26 | COc1ccc(/C=C/C(=O)CC(=O)c2ccccc2O)cc1 | -17% (inactive)
27 | COc1ccc(/C=C2\Oc3cc(OC(=O)c4ccc(F)cc4)ccc3C2=O)cc1 | 5% (inactive)
28 | O=C(Nc1cccc(C(F)(F)F)c1)/C(=C\c1cccnc1)NC(=O)c1cccs1 | -22% (inactive)
29 | COc1ccc2c(=O)c(-c3ccc(F)cc3)coc2c1 | 0% (inactive)
30 | CCOc1cccc(C(=O)NN2CCOCC2)c1 | -7% (inactive)
31 | COc1cc(C)c2c(=O)c(-c3csc(C)n3)coc2c1 | -19% (inactive)
32 | CC(C)c1ccccc1N=Cc1ccc2c(c1)OCO2 | -15% (inactive)
33 | O=C(CN1CCC(c2nc(-c3ccncc3)n[nH]2)CC1)N1CCN(c2ccccc2F)CC1 | -6% (inactive)
34 | CC1=NN(C(N)=S)C(=O)C1 | -7% (inactive)
35 | CC(C)CCSc1nc2ccccc2n1CN1CCN(S(=O)(=O)c2ccc(Cl)cc2)CC1 | 3% (inactive)
36 | O=C(COC(=O)C1CC1)c1ccccc1Br | -9% (inactive)
37 | CC1=C(C(=O)NCCC(C)C)C2(CCC(C)CC2)OC1=O (stereo not drawn) | 1% (inactive)
38 | C=C(C)CNC(=S)NN | -24% (inactive)
39 | COc1ccc(-n2nc(C(=O)NCC(=O)N3CCOCC3)c3ccccc3c2=O)cc1 | -25% (inactive)
40 | Cc1ccc(SCc2nnc(-c3c(-c4ccccc4)noc3C)o2)cc1C | -11% (inactive)
41 | Cc1cc(F)ccc1S(=O)(=O)Nc1ccccc1C(=O)OCC(=O)N1CCCC1=O | 4% (inactive)
42 | O=S1(=O)CCC(n2nnnc2-c2ccc(Cl)cc2)C1 (stereo not drawn) | 13% (inactive)
43 | COc1ccc(C)cc1NC(=O)CSC1CCCC1 | -1% (inactive)
44 | COc1ccc(/C=N/N2C(=O)c3ccccc3C2=O)cc1OC | -16% (inactive)
45 | COCCN1Cc2cccc(C(=O)NCc3ccco3)c2C1=O | -9% (inactive)
46 | CN(Cc1ccccc1)S(=O)(=O)c1ccc2c3c(cccc13)C(=O)N2 | 5% (inactive)
47 | CCOc1ccc(-n2c(CSc3nc(C)cc(C)n3)nnc2SC)cc1 | 27% (inactive)
48 | [O-][n+]1ccccc1SC1=COCCC1 | 8% (inactive)
49 | O=C(N/N=C/c1ccc(F)cc1)c1n[nH]c2c1CCC2 | 15% (inactive)
50 | c1csc(-c2csc(Cc3nc(-c4cccs4)cs3)n2)c1 | 36% (inactive)

Row | SMILES | inhibition
51 | Cc1nn(C)c(Cl)c1S(N)(=O)=O | 8% (inactive)
52 | O=C(NC(c1ccccc1)c1ccccc1)C1COC2C=CC=CC2O1 (stereo not drawn) | 5% (inactive)
53 | O=C(CSc1ccc2nnc(-c3cccc(F)c3)n2n1)NCc1ccccc1 | -3% (inactive)
54 | Cc1noc(C)c1COC(=O)c1cccc(S(=O)(=O)N(C)C2CCCCC2)c1 | -11% (inactive)
55 | O=C1CCCc2c1cnn2-c1ccccc1 | -10% (inactive)
56 | Cc1cc(=O)n(-c2cccc(C(F)(F)F)c2)[nH]1 | -1% (inactive)
57 | COc1ccccc1C/C(N)=N/OC(=O)c1ccccc1 | 6% (inactive)
58 | Nc1c(C(=O)Nc2ccccc2C(F)(F)F)sc2[nH]c(=O)c(C(=O)O)cc12 | 15% (inactive)
59 | COc1ccc(S(=O)(=O)NCCn2ccc3ccccc32)cc1 | -14% (inactive)
60 | Clc1cccc2c(N3CCN(Cc4ccccc4)CC3)cnnc12 | 17% (inactive)
61 | CC(C)c1ccc(N=Cc2cccs2)cc1 | 21% (inactive)
62 | CC(=O)N1CCc2c(sc3c2c(=O)n(Cc2ccccc2)c(=O)n3Cc2cccc(C)c2)C1 | -4% (inactive)
63 | O=C(O)c1cccc(S(=O)(=O)NCC(F)(F)F)c1 | 18% (inactive)
64 | CC1(C)CC(NS(C)(=O)=O)CC(C)(C)N1O | 20% (inactive)
65 | Cc1nc(-c2cccs2)sc1C(=O)Nc1ccccc1 | -5% (inactive)
66 | Cc1nc2cc(N=Cc3ccc(Cl)cc3)ccc2n1Cc1ccccc1 | 10% (inactive)
67 | CN1CCN(C(=O)c2ccc(-c3ccc(Br)cc3)o2)CC1 | -25% (inactive)
68 | CC1(C)CCCC2=C1CC1C(=O)N(CCC[N+](C)(C)C)C(=O)C1C2 (stereo not drawn) | 6% (inactive)
69 | NC(=O)C12CC3CC(CC(Cl)(C3)C1)C2 | -9% (inactive)
70 | CCCn1c(NC(=O)CCCc2nc3ccccc3c(=O)[nH]2)nc2ccccc21 | 6% (inactive)
71 | CC1CC(=O)Nc2ccccc2N1C(=O)CSc1ccc2c(c1)OCCCO2 (stereo not drawn) | 15% (inactive)
72 | O=C(NCc1ccccc1)N1CCC(CN2CCCCC2)CC1 | 4% (inactive)
73 | N#CCCn1cc(/C=c2\sc3nc4ccccc4n3c2=O)c(-c2ccc(F)cc2)n1 | 4% (inactive)
74 | CC1(C)C=C(C(=O)N2CCCCC2)C(C)(C)N1 | 5% (inactive)
75 | CCCCNC(=O)Cn1c(-c2ccc(C)cc2)noc1=O | 10% (inactive)

Row | SMILES | inhibition
76 | COc1ccc(C(CC(=O)O)NS(=O)(=O)c2ccccc2F)cc1OC (stereo not drawn) | -3% (inactive)
77 | COc1ccc(NC(=O)c2ccoc2COc2ccc(C)cc2)cc1 | 0% (inactive)
78 | C1=C(c2ccccc2)Nc2ncnn2C1c1ccco1 (stereo not drawn) | -1% (inactive)
79 | Cn1c(-c2ccco2)nn(C2CC(=O)C3OCC2O3)c1=S (stereo not drawn) | -1% (inactive)
80 | Cc1ccc(OCCn2cc(/C=C3/C(=O)Nc4cc(Cl)ccc43)c3ccccc32)cc1C | -483% (inactive)
81 | CCOC(=O)c1c(CN2CCN(CC#N)CC2)n(-c2ccccc2)c2ccc(O)cc12 | -1% (inactive)
82 | COCCNC(=O)Cn1cc(/C=C2\C(=O)NC(=O)N(C3CCCCC3)C2=O)c2ccccc21 | -31% (inactive)
83 | CC(C)Cc1nnc(N)s1 | 5% (inactive)
84 | NS(=O)(=O)c1ccc(CNC(=O)c2cccc3cccnc23)cc1 | -13% (inactive)
85 | COc1cccc(N=Nc2c(O)[nH]c(=O)[nH]c2=O)c1 | 7% (inactive)
86 | CCOc1ccc(NC(=O)Cn2c(=O)n(CC(=O)NC3CCCC3)c(=O)c3ccccc32)cc1 | -11% (inactive)
87 | COc1ccc(OC)c(NC(=O)CSc2nccn2-c2cccc(Cl)c2)c1 | 3% (inactive)
88 | Cc1ccc2[nH]c(=O)c3cc(C(=O)N4CCCc5ccccc54)sc3c2c1 | 8% (inactive)
89 | Cc1cn2ccccc2c1P(=Nc1ccccc1)(N1CCOCC1)N1CCOCC1 | 7% (inactive)
90 | Cc1ccc(-c2cc(C(=O)N3CCCCC3C)[nH]n2)cc1C (stereo not drawn) | -28% (inactive)
91 | O=C(O)c1cccc(N2C(=O)/C(=C\c3ccc4c(c3)OCO4)SC2=S)c1 | 15% (inactive)
92 | Cc1cccc(NC(=O)CNC(=O)c2ccc3c(=O)[nH]c(CN4CCOCC4)nc3c2)c1C | 5% (inactive)
93 | CCOC(=O)c1cnc2c(C)cc(C)cc2c1NCCN(C)C | 13% (inactive)
94 | COc1cccc(C2NC(=O)NC(C)=C2C(=O)c2ccccc2)c1 (stereo not drawn) | -13% (inactive)
95 | COc1ccc(Cc2nn3c(C(C)(C)C)nnc3s2)cc1OC | -4% (inactive)
96 | COC(=O)N/N=C(\C)c1ccc2c(c1)Nc1ccccc1S2 | 8% (inactive)
97 | Cc1noc(N)c1C(=O)OCc1ccc(COC(=O)c2c(C)noc2N)cc1 | -28% (inactive)
98 | Cc1ccc(O)c(NC(=O)c2cccs2)c1 | 8% (inactive)

Reference: PubChem BioAssay AID485395 (ICCB-Longwood Screening Facility, Harvard Medical School, 2010)
